# This is a sample that favours compounds with a hit; in the whole collection about 4.1% have one here.
# DAX1 inh-1 – DAX1 (NR0B1) inhibitors on StAR promoter, primary screen, cell-based, luminescence, SF-1 (NR5A1), full-length DAX-1. HEK293T StAR-luciferase reporter, SF-1/DAX-1 repression relief. inhibition, % at 6.8 µM. 370,000 tested, 1.1% active;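 active = inhibition above the mean over all tested compounds plus 3 SD, cut at about 3.6% in these data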;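 note: 0% = DAX-1 cells with DMSO and 100% = cells lacking DAX-1 with DMSO; higher inhibition means more luminescence from relief of DAX-1 repression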
# ssDAF12 agonist – S. stercoralis DAF-12 nuclear receptor activators, primary screen, cell-based, luminescence, HEK293, GRIP1 co-expression, lit1-tk-luc. HEK293 ssDAF-12/GRIP1 lit1-tk-luc reporter; % of 3 µM dafachronic acid response. activation, % at 6.8 µM. 370,000 tested, 1% active. AID 652126, 2013;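 active = activation above the mean over all tested compounds plus 3 SD, cut at about 0.9% in these data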;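 note: 0% = DMSO-only wells and 100% = 3 µM delta7-dafachronic acid wells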
# DAX1 inh-2 – DAX1 (NR0B1) inhibitors, primary screen, cell-based, HEK293, Gal4-DAX1, luciferase luminescence | Nuclear receptor subfamily 0 group B member 1 (Homo sapiens), P51843 | HEK293 Gal4-DAX1 luciferase reporter | inhibition, % at 6.75 µM | 340,000 tested, 0.99% active | AID 504766, 2011;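 active = inhibition above the mean over all tested compounds plus 3 SD, cut at about 4.2% in these data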;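 note: 0% = DAX1-transfected cells with DMSO and 100% = empty-vector control cells with DMSO; inhibition shows as a rise in luminescence from relieved DAX1 repression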
# Target sequence (P51843 207-470 limits assumed): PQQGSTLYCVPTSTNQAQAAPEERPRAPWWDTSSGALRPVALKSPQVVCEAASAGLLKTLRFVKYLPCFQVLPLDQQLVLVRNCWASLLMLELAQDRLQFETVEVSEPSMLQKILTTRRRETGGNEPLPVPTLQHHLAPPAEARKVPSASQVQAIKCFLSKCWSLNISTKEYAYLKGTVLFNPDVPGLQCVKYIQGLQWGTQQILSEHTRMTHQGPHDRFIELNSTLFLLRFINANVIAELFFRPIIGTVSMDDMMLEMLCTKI
# hgDAF-12 ag – H. glycines DAF-12 receptor agonists, primary screen, cell-based, luminescence, HEK293, GAL4 fusion, UAS-luciferase | AID 687014, 2013 | HEK293 GAL4-hgDAF12 UAS-luciferase reporter, agonist luminescence; normalized to butyrate control | activation, % at 6.8 µM | 370,000 tested, 1.8% active;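 active = activation above a cutoff set at the mean of all screened compounds plus 3 SD, cut at about 10% in these data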;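 note: 0% = DMSO wells and 100% = sodium butyrate wells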
# PolyA inhibitor – polyadenylation inhibitors in yeast reporter cells, primary screen, luminescence, S. cerevisiae; activity score, % at 12 µM; 300,000 tested, 0.02% active; S. cerevisiae SKY197-pL101 polyadenylation reporter, beta-gal luminescence; efflux-impaired pdr1/pdr3 knockout yeast; score 100 = 6 SD above DMSO;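 active = lowest replicate activity score at least 50, where 100 means six control SD above control mean; inconclusive = lowest score under 50 but half or more replicates reach 50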;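 note: yeast exposed to compound for 9 h at 30 °C; higher score means more reporter readthrough which indicates perturbed polyadenylation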
# hcDAF-12 act – H. contortus DAF-12 nuclear receptor activators, primary screen, cell-based, luminescence, HEK293, lit1-tk-luc reporter. 370,000 tested, 1.4% active. HEK293 hcDAF-12 lit1-tk-luc reporter; 0% DMSO, 100% Δ7-dafachronic acid. activation, % at 6.8 µM. AID 652067, 2013;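 active = activation above the mean of all tested compounds plus 3 SD, cut at about 5.5% in these data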;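 note: 100% = response to 3 µM Δ7-dafachronic acid high control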
# LXRb hcDAF ctr – LXR agonists, Gal4 luciferase reporter, confirmation, counter-screen for hcDAF-12 agonist project, cell-based, luminescence, HEK293, H. contortus campaign. activation, % at 6.8 µM. HEK293 Gal4-LXR tk-luc reporter, 24 h; normalized: DMSO 0%, positive control 100%. shares compounds with hcDAF-12 act. 3,400 tested, under 10 active. AID 743027, 2013;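 active = mean percent activation of the reporter above a cutoff set as the average over tested compounds plus their standard deviation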
# hcDAF12 ag – H. contortus DAF-12 receptor agonists, confirmation, cell-based, luminescence, HEK293, lit1-tk-luc, triplicate | shares compounds with hcDAF-12 act | HEK293 hcDAF-12 lit1-tk-luc reporter; % of Δ7-dafachronic acid response | activation, % at 6.8 µM | 3,400 tested, 61% active | AID 743032, 2013;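 active = mean activation across triplicate tests above the threshold derived from the earlier primary screen, cut at about 5.5% in these data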;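 note: 0% = DMSO only wells and 100% = 3 µM Δ7-dafachronic acid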
# An asterisk follows results filed as active; ? = inconclusive; · = not tested or not shown.
SMILES,DAX1 inh-1,ssDAF12 agonist,DAX1 inh-2,hgDAF-12 ag,PolyA inhibitor,hcDAF-12 act,LXRb hcDAF ctr,hcDAF12 ag
CCN(CC)CCCN1C(=O)C2=C(C1=O)C1N(C)c3ccccc3[C@@]13C[C@@H](CO)N(C(=O)CCC(=O)OC)C3=N2 (some centres undefined),0.5,-1.7,·,1.8,·,-0.3,·,·
O=C1CCCC2=C1Sc1ccccc1N2,-0.2,-1.1,·,-0.6,-2.2,7.8*,-0.2,4.4
CCOc1ccccc1C(=O)NCC(=O)Nc1ccc(-c2ccccc2)cc1,0.3,0.7,3.1,1.8,5.6,6.6*,0.0,3.7
COc1ccc(/C(N)=N/OC(=O)CC2CCCCC2)cc1OC,-0.8,-1.0,0.7,5.3,-3.3,-1.5,·,·
Cc1ccc(Nc2nc(-c3cccnc3)cs2)cc1Cl,0.9,0.8,3.7,9.4,-39.2,11.1*,0.7,12.3*
CC(=O)Nc1ccc(NC(=O)c2cc(-c3ccc(C)c(C)c3O)n[nH]2)cc1,-0.3,-1.5,0.6,1.7,-4.0,-0.7,·,·
COc1ccc(C(=O)OCC(=O)c2ccc[nH]2)c(OC)c1,0.4,0.3,3.8,9.3,·,6.7*,0.8,4.4
CN(C)CCNc1ncnc2c1sc1nc(N3CCOCC3)c3c(c12)CC(C)(C)SC3,-0.8,-2.0,-0.6,-1.6,4.4,-2.2,·,·
Cc1cc(C)cc(NC(=O)c2ccccc2CC[N+](=O)[O-])c1,0.2,-1.3,-1.2,-0.9,-1.9,-1.2,·,·
O=C(Cc1ccccc1)N1O[C@H]2C=C[C@@H]1C2,0.7,-0.7,·,1.1,·,-0.4,·,·
CC(C)[C@@H]1CC[C@@H](C)C[C@H]1OC[B-](F)(F)F,0.5,-0.7,·,-2.0,·,-1.7,·,·
Cc1cccc2cc3c(nc12)-c1ccccc1C3=O,0.7,-0.1,1.0,1.9,-12.0,7.2*,0.3,4.7
Cc1ccc(-c2oc3ccccc3c(=O)c2O)cc1,0.6,-0.4,1.1,1.1,-17.1,0.9,·,·
CCOc1ccc(C=Nn2c(-c3cccc(OC(C)C)c3)n[nH]c2=S)cc1,0.8,-1.9,·,0.2,·,0.1,·,·
CCOc1ncccc1-c1nc(-c2cccs2)no1,-0.1,0.4,1.7,4.1,6.8,9.8*,0.3,9.2*
Cc1cc(C(=O)Cn2nc(C(=O)O)c3ccccc3c2=O)c(C)n1C1CC1,1.2,-1.9,0.8,0.5,5.0,-0.8,·,·
COc1ccc(OCc2cc(C(=O)NC(C)Cc3cccnc3)no2)c(Cl)c1 (centres undefined),-0.7,-1.0,-0.5,1.2,-8.3,-1.7,·,·
O=C1/C(=C/c2cccc(O)c2)SC(=S)N1CC1CCCO1 (centres undefined),-1.2,-0.8,1.4,8.6,-28.7,0.6,·,·
O=C(/C=C\c1ccccc1OC(=O)c1ccccc1F)c1cc2ccccc2o1,0.6,0.5,5.3*,9.9,-25.2,7.3*,0.6,5.9*
CN(/N=C/c1ccc2c(c1)OCO2)c1ccccc1,2.9,-0.5,0.7,11.2*,7.5,9.1*,1.2,3.7
C[C@H](CO)N1C[C@H](C)[C@H](CN(C)C(=O)Nc2cccc3ccccc23)Oc2ncc(Br)cc2C1=O,-0.5,0.5,·,0.5,·,0.9,·,·
Brc1cccc(-c2nnc(-c3ccccc3)o2)c1,3.9*,1.6*,3.6,10.4*,·,10.9*,1.7,11.2*
COCCCNC(=O)CCC(=O)NNc1nc2ccccc2c2nc(C)nn12,0.3,-0.1,1.1,1.4,18.7,7.2*,-0.1,3.3
O=C(NCc1ccccc1Cl)c1ccc2ccccc2n1,0.1,1.1*,-0.1,10.7*,-17.1,7.7*,0.7,9.1*
COCCNC(=O)C1(C)CCCN(C(=O)CCc2ccccc2)C1 (centres undefined),0.5,-1.3,·,-0.4,·,-0.8,·,·
SMILES,DAX1 inh-1,ssDAF12 agonist,DAX1 inh-2,hgDAF-12 ag,PolyA inhibitor,hcDAF-12 act,LXRb hcDAF ctr,hcDAF12 ag
O=C(/C=C/c1ccco1)Nc1cccc2cccnc12,0.8,0.6,0.4,10.2,24.5,6.8*,0.3,7.0*
COCCn1c(C)cc(C(=O)CSc2nc3ccccc3o2)c1C,2.2,0.0,1.5,10.1,-8.6,8.4*,0.9,4.0
CNC(=S)N/N=C/c1cn(CCOc2cccc(OC)c2)c2ccccc12,-0.7,-0.7,-0.6,-1.0,2.1,-0.7,·,·
Cc1cc(C)c(CN2CCN(C(=O)Cn3cc(C)c(=O)[nH]c3=O)CC2)c(C)c1,-1.0,-1.3,·,-1.7,·,-1.4,·,·
COc1cccc(-c2nc(N3CCN(C)CC3)c3ccccc3n2)c1O,-0.3,-0.4,0.9,8.0,-13.7,7.8*,0.0,5.3
O=C(O)c1ccc(NC(=O)c2ccccc2NC(=O)c2cccc(F)c2)cc1,-0.3,-0.5,0.1,-0.2,-23.2,0.5,·,·
Cc1cccc(NC(=O)[C@H](Cc2c[nH]c3ccccc23)NC(=O)[C@@H]2Cc3ccccc3CN2)c1,-4.0,-1.2,-1.1,-4.8,-2.7,1.9,·,·
O=[N+]([O-])c1ccc(-c2ccc(S(=O)(=O)N3CCOCC3)cc2)cc1,-0.1,-0.9,4.5*,2.0,-8.8,6.6*,-0.1,1.0
O=C(NC(=S)Nc1nc2c(s1)CCCC2)c1ccccc1,2.0,1.0*,1.5,11.1*,5.1,11.7*,1.7,16.2*
Nc1nnc(CC(=O)N/N=C/c2ccc(-c3ccc(F)cc3)o2)s1,0.3,-1.9,·,-0.9,-5.4,-1.7,·,·
CCCC1CCC2(CC1)CCC2OC(=S)NCc1ccc(Cl)cc1 (centres undefined),·,-1.7,·,0.4,·,2.5,·,·
O=C(CCc1ccccc1)Nc1ccccc1,0.6,0.0,0.8,2.0,-1.7,-0.1,·,·
COc1ccc(NC(=O)/C=C/c2ccccc2)cn1,2.2,-0.6,0.6,11.9*,-3.6,8.5*,1.0,6.5*

# Screens (PubChem BioAssay)
